Laboratory results published in PubChem BioAssay AID720611 (Broad Institute, 2013).
Potency and affinity values are given separately. Activity calls are given as the source filed them.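 Rule for the calls: active = viability loss with half-effect dose no higher than twice the top dose, at all three exposure times; inconclusive = exposure times disagree or give unclear fits; inactive = inactive at every exposure time.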

Assay: SNB-19 glioblastoma cell viability over time, late-stage follow-up, mechanism study for HRAS target identification, CellTiter-Glo ATP luminescence, 8-48 h, dry powder (AID 720611)

Row | SMILES | outcome
1 | CCC(=O)N(c1ccc(OC)c(Cl)c1)C(C(=O)NCCc1ccccc1)c1cccs1 (configuration not stated) | inactive
2 | Cc1onc(C(=O)N2CCN(C(c3ccncc3)c3ccncc3)CC2)c1[N+](=O)[O-] | inactive
